{"source": "PubChem BioAssay", "note": "Entries with a potency or affinity are not part of this list. Inconclusive results are not listed. Unmarked numbers belong to inactive results. No rule for the calls is given here."}
{"assay": "IGROV1 cell killing – plate reader, dry powder samples, PAX8 inhibitor project, dose response (AID 743043);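 also: more negative means fewer viable cells or more cytotoxicity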", "conditions": "IGROV1 ovarian cancer cell cytotoxicity; series mostly up to 35 µM; activity change, negative = cytotoxicity: at the top concentration"}
{"compound": "Cc1noc(C)c1S(=O)(=O)N(C)C[C@H]1OCCCC[C@@H](C)Oc2ccc(NS(=O)(=O)c3ccc(Cl)cc3)cc2C(=O)N([C@@H](C)CO)C[C@@H]1C", "activity change, negative = cytotoxicity": "-19.3%"}
{"compound": "C[C@H]1CN([C@@H](C)CO)C(=O)c2cc(NS(=O)(=O)c3ccccc3)ccc2O[C@@H]1CN(C)Cc1ccc(Oc2ccccc2)cc1", "activity change, negative = cytotoxicity": "-15.6%"}
{"compound": "COc1cccc(-c2ccc([C@H]3[C@@H](CO)N(C(=O)Cc4ccccc4)[C@H]3C#N)cc2)c1", "activity change, negative = cytotoxicity": "17.4%"}
{"compound": "C[C@@H]1CN([C@@H](C)CO)C(=O)c2cc(NC(=O)c3ccccc3)ccc2O[C@@H](C)CCCCO[C@@H]1CN(C)Cc1ccc(C(F)(F)F)cc1", "activity change, negative = cytotoxicity": "-9.87%"}
{"compound": "C[C@@H]1CN([C@H](C)CO)C(=O)c2cc(NS(=O)(=O)c3ccc(Cl)cc3)ccc2O[C@@H](C)CCCCO[C@@H]1CN(C)Cc1ccccc1", "activity change, negative = cytotoxicity": "11%"}
{"compound": "CCCn1c(C)cc(C(=O)CN2C(=O)c3ccccc3S2(=O)=O)c1C", "activity change, negative = cytotoxicity": "3.41% [at 50 µM]"}
{"compound": "C[C@H](CO)N1C[C@H](C)[C@H](CN(C)S(=O)(=O)c2ccc(Cl)cc2)OCCCC[C@H](C)Oc2ccc(NC(=O)Nc3ccc(C(F)(F)F)cc3)cc2C1=O", "activity change, negative = cytotoxicity": "-8.08%"}
{"compound": "Cc1ccc(S(=O)(=O)Nc2ccc3c(c2)CC(=O)N([C@H](C)CO)C[C@H](C)[C@H](CN(C)S(=O)(=O)c2ccc(F)cc2)O3)cc1", "activity change, negative = cytotoxicity": "14.4%"}
{"compound": "C[C@H]1CN([C@@H](C)CO)C(=O)Cc2cc(NC(=O)NC3CCCCC3)ccc2O[C@H]1CN(C)S(=O)(=O)c1ccc(Cl)cc1", "activity change, negative = cytotoxicity": "-5.9%"}
{"compound": "Cc1ccc(S(=O)(=O)N(C)C[C@H]2Oc3cc(C#Cc4ccncc4)ccc3S(=O)(=O)N([C@@H](C)CO)C[C@@H]2C)cc1", "activity change, negative = cytotoxicity": "1.32%"}
{"compound": "C[C@H](CO)N1C[C@H](C)[C@H](CN(C)S(=O)(=O)c2ccc(Cl)cc2)OCCCC[C@H](C)Oc2ccc(NS(=O)(=O)c3ccc(F)cc3)cc2C1=O", "activity change, negative = cytotoxicity": "4.59%"}
{"assay": "OVCAR-3 cell viability loss – plate reader, dry powder samples, PAX8 inhibitor project, dose response (AID 743044)", "conditions": "NIH:OVCAR-3 ovarian cancer cell viability; max activity: at 35 µM, active compounds read low unless noted; series mostly up to 50 µM; activity change, negative = cytotoxicity: at the top concentration", "units": {"activity change, negative = cytotoxicity": "%"}}
{"compound": "C[C@H]1CCCCO[C@H](CN(C)Cc2ccc(C(F)(F)F)cc2)[C@@H](C)CN([C@@H](C)CO)C(=O)c2cc(NS(=O)(=O)c3ccc(Cl)cc3)ccc2O1", "max activity": "16.3% [at 1 µM, active compounds read low]"}
{"compound": "C[C@H]1CN([C@@H](C)CO)C(=O)c2cc(NS(=O)(=O)c3ccccc3)ccc2O[C@@H]1CN(C)Cc1ccc(Oc2ccccc2)cc1", "max activity": "-20.4% [at 8 µM, active compounds read low]"}
{"compound": "Cc1ccc(S(=O)(=O)CC(CN2CCCCC2)N2CCCCC2)cc1", "note": "(centres undefined)", "activity change, negative = cytotoxicity": -110}
{"compound": "C[C@@H]1CN([C@H](C)CO)C(=O)c2cc(NS(=O)(=O)c3ccc(Cl)cc3)ccc2O[C@@H](C)CCCCO[C@@H]1CN(C)Cc1ccccc1", "max activity": "22% [at 1 µM, active compounds read low]"}
{"compound": "C[C@@H]1CCCCO[C@@H](CN(C)S(=O)(=O)c2ccc(Cl)cc2)[C@H](C)CN([C@H](C)CO)C(=O)c2cc(NS(=O)(=O)c3ccc(F)cc3)ccc2O1", "max activity": "22.4% [at 2.1 µM, active compounds read low]"}
{"compound": "CCN(CC(=O)Nc1c(F)cccc1F)C(=O)c1cc(S(=O)(=O)N(C)C)ccc1N1CCCC1", "activity change, negative = cytotoxicity": -34.4}
{"compound": "CCCn1c(C)cc(C(=O)CN2C(=O)c3ccccc3S2(=O)=O)c1C", "activity change, negative = cytotoxicity": -27}
{"compound": "C[C@@H]1CCCCO[C@@H](CN(C)C(=O)Nc2cccc3ccccc23)[C@H](C)CN([C@H](C)CO)C(=O)c2cc(NS(=O)(=O)c3ccc(F)cc3)ccc2O1", "max activity": "12.2% [at 0.26 µM, active compounds read low]"}
{"compound": "C[C@H](CO)N1C[C@H](C)[C@H](CN(C)S(=O)(=O)c2ccc(Cl)cc2)OCCCC[C@H](C)Oc2ccc(NS(=O)(=O)c3ccc(F)cc3)cc2C1=O", "max activity": "20.8%"}
{"assay": "toxicity toward immortalized ovarian surface epithelium – cell-based, plate reader, dry powder samples, cytotoxicity control for PAX8 inhibitor project, dose response (AID 743045);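 also: 0% = neutral control median and -100% = positive control median; more negative values mean more cell killing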", "conditions": "IOSE-T80 ovarian epithelial cells; series mostly up to 35 µM; activity change, negative = cytotoxicity: at the top concentration"}
{"compound": "C[C@H]1CCCCO[C@H](CN(C)Cc2ccc(C(F)(F)F)cc2)[C@@H](C)CN([C@@H](C)CO)C(=O)c2cc(NC(=O)c3ccccc3)ccc2O1", "activity change, negative = cytotoxicity": "0.535%"}
{"compound": "Cc1noc(C)c1S(=O)(=O)N(C)C[C@H]1OCCCC[C@@H](C)Oc2ccc(NS(=O)(=O)c3ccc(Cl)cc3)cc2C(=O)N([C@@H](C)CO)C[C@@H]1C", "activity change, negative = cytotoxicity": "-12.5%"}
{"compound": "COc1ccc(-c2ccc(C3[C@@H]4CN(C(=O)Nc5cccc(F)c5)C[C@H]3N4)cc2)cc1", "note": "(some centres undefined)", "activity change, negative = cytotoxicity": "5.85%"}
{"compound": "C[C@H]1CCCCO[C@H](CN(C)Cc2ccc(C(F)(F)F)cc2)[C@@H](C)CN([C@@H](C)CO)C(=O)c2cc(NS(=O)(=O)c3ccc(Cl)cc3)ccc2O1", "activity change, negative = cytotoxicity": "14.6%"}
{"compound": "COc1ccc(S(=O)(=O)Nc2ccc3c(c2)C(=O)N([C@@H](C)CO)C[C@H](C)[C@@H](CN(C)Cc2ccc(C(F)(F)F)cc2)OCCCC[C@H](C)O3)cc1", "activity change, negative = cytotoxicity": "20.5%"}
{"compound": "C[C@H]1CN([C@@H](C)CO)C(=O)c2cc(NS(=O)(=O)c3ccccc3)ccc2O[C@@H]1CN(C)Cc1ccc(Oc2ccccc2)cc1", "activity change, negative = cytotoxicity": "-1.51%"}
{"compound": "COc1cccc(-c2ccc([C@H]3[C@@H](CO)N(C(=O)Cc4ccccc4)[C@H]3C#N)cc2)c1", "activity change, negative = cytotoxicity": "12.6%"}
{"compound": "C[C@@H]1CN([C@@H](C)CO)C(=O)c2cc(NC(=O)c3ccccc3)ccc2O[C@@H](C)CCCCO[C@@H]1CN(C)Cc1ccc(C(F)(F)F)cc1", "activity change, negative = cytotoxicity": "0.927%"}
{"compound": "Cc1ccc(S(=O)(=O)CC(CN2CCCCC2)N2CCCCC2)cc1", "note": "(centres undefined)", "activity change, negative = cytotoxicity": "-67.7% [at 50 µM]"}
{"compound": "Cc1nc2sc(C(c3ccco3)N3CCN(C(c4ccccc4)c4ccccc4)CC3)c(O)n2n1", "note": "(centres undefined)", "activity change, negative = cytotoxicity": "9.89% [at 50 µM]"}
{"compound": "C[C@H](CO)N1C[C@H](C)[C@H](CN(C)Cc2ccc(C(F)(F)F)cc2)OCCCC[C@H](C)Oc2ccc(NS(=O)(=O)c3ccccc3)cc2C1=O", "activity change, negative = cytotoxicity": "11.2%"}
{"compound": "C[C@@H]1CN([C@H](C)CO)C(=O)c2cc(NS(=O)(=O)c3ccc(Cl)cc3)ccc2O[C@@H](C)CCCCO[C@@H]1CN(C)Cc1ccccc1", "activity change, negative = cytotoxicity": "9.75%"}
{"compound": "C[C@@H]1CCCCO[C@@H](CN(C)S(=O)(=O)c2ccc(Cl)cc2)[C@H](C)CN([C@H](C)CO)C(=O)c2cc(NS(=O)(=O)c3ccc(F)cc3)ccc2O1", "activity change, negative = cytotoxicity": "17.4%"}
{"compound": "CCN(CC(=O)Nc1c(F)cccc1F)C(=O)c1cc(S(=O)(=O)N(C)C)ccc1N1CCCC1", "activity change, negative = cytotoxicity": "6.79% [at 50 µM]"}
{"compound": "C[C@H](CO)N1C[C@H](C)[C@H](CN(C)S(=O)(=O)c2ccc(Cl)cc2)OCCCC[C@H](C)Oc2ccc(NC(=O)Nc3ccc(C(F)(F)F)cc3)cc2C1=O", "activity change, negative = cytotoxicity": "19.7%"}
{"compound": "N#C[C@@H]1[C@H](c2ccc(C#CC3CCCCC3)cc2)[C@H](CO)N1S(=O)(=O)c1ccccc1", "activity change, negative = cytotoxicity": "-5.22%"}
{"compound": "Cc1ccc(S(=O)(=O)Nc2ccc3c(c2)CC(=O)N([C@H](C)CO)C[C@H](C)[C@H](CN(C)S(=O)(=O)c2ccc(F)cc2)O3)cc1", "activity change, negative = cytotoxicity": "8.81%"}
{"compound": "C[C@H]1CCCCO[C@@H](CN(C)Cc2ccc(C(F)(F)F)cc2)[C@@H](C)CN([C@@H](C)CO)C(=O)c2cc(NC(=O)c3ccccc3)ccc2O1", "activity change, negative = cytotoxicity": "-1.99%"}
{"compound": "C[C@H]1CN([C@@H](C)CO)C(=O)Cc2cc(NC(=O)NC3CCCCC3)ccc2O[C@H]1CN(C)S(=O)(=O)c1ccc(Cl)cc1", "activity change, negative = cytotoxicity": "-6.13%"}
{"compound": "C[C@@H]1CCCCO[C@H](CN(C)C(=O)C2CCCCC2)[C@@H](C)CN([C@@H](C)CO)C(=O)c2cc(NC(=O)Nc3ccc(F)cc3)ccc2O1", "activity change, negative = cytotoxicity": "24.2%"}
{"compound": "C[C@@H]1CN([C@@H](C)CO)C(=O)Cc2cc(NS(=O)(=O)c3ccc(Cl)cc3)ccc2O[C@H]1CN(C)Cc1ccc(Oc2ccccc2)cc1", "activity change, negative = cytotoxicity": "-14.5%"}
{"compound": "C[C@@H]1CCCCO[C@@H](CN(C)C(=O)Nc2cccc3ccccc23)[C@H](C)CN([C@H](C)CO)C(=O)c2cc(NS(=O)(=O)c3ccc(F)cc3)ccc2O1", "activity change, negative = cytotoxicity": "10.3%"}
{"compound": "Cc1ccc(S(=O)(=O)N(C)C[C@H]2Oc3cc(C#Cc4ccncc4)ccc3S(=O)(=O)N([C@@H](C)CO)C[C@@H]2C)cc1", "activity change, negative = cytotoxicity": "21.2%"}
{"compound": "C[C@H](CO)N1C[C@H](C)[C@H](CN(C)S(=O)(=O)c2ccc(Cl)cc2)OCCCC[C@H](C)Oc2ccc(NS(=O)(=O)c3ccc(F)cc3)cc2C1=O", "activity change, negative = cytotoxicity": "14.2%"}
